1 molecule from PubChem BioAssay (NCATS) can be followed below.

Records with an inconclusive call do not appear. A call without a number means that no potency is given here. Unmarked numbers belong to inactive results. Activity calls are given as the source filed them. The call rests on the fitted dose curve; in most records, active means well fitted activation curve with a large enough effect; inconclusive means small, poorly fitted or top-dose-only effect, or another doubt; inactive means no such curve, though single readings can be large or run the other way.

The assay deals with Rap guanine nucleotide exchange factor 3 (Homo sapiens) (UniProt O95398). Put plainly: Counterscreen qHTS for agonist of cAMP-regulated guanine nucleotide exchange factor 3 (EPAC1) (AID 1645889). Further: nearly all actives have a fitted effect of over 40% in size. The gist of the method:
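Measured: fluorescence of BODIPY-GDP bound to Rap1B, which falls as exchange proceeds. Conditions include 50 uM competing GDP, 5 and 30 min reads, and a later cAMP challenge for antagonist detection.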
For orientation: Counterscreens check selectivity or assay interference.

As for `COc1ccc(C(NCC(=O)NC(C)c2ccc(Cl)cc2)c2ccccc2)cc1` (stereo unspecified), the Potency entry was “inactive”.
